From article PMC4336329 (PLoS ONE, 2015)
Screen size: about 310,000 compounds; about 14,000 (4.5%) showed an effect of 50% or more. Effects have a minus sign here. Many of the other results were omitted from the sample, so strong results are more common in it than they were.

Target: human ether-à-go-go-related gene (hERG) potassium channel (human, UniProt Q12809)
Assay: primary screen, population patch clamp on CHO cells stably expressing hERG; higher = less effect of the substance
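Further: peak tail current of the secondary pulse compared with the same well before compound.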

Sequence of human ether-à-go-go-related gene (hERG) potassium channel (Q12809 whole entry, looked up): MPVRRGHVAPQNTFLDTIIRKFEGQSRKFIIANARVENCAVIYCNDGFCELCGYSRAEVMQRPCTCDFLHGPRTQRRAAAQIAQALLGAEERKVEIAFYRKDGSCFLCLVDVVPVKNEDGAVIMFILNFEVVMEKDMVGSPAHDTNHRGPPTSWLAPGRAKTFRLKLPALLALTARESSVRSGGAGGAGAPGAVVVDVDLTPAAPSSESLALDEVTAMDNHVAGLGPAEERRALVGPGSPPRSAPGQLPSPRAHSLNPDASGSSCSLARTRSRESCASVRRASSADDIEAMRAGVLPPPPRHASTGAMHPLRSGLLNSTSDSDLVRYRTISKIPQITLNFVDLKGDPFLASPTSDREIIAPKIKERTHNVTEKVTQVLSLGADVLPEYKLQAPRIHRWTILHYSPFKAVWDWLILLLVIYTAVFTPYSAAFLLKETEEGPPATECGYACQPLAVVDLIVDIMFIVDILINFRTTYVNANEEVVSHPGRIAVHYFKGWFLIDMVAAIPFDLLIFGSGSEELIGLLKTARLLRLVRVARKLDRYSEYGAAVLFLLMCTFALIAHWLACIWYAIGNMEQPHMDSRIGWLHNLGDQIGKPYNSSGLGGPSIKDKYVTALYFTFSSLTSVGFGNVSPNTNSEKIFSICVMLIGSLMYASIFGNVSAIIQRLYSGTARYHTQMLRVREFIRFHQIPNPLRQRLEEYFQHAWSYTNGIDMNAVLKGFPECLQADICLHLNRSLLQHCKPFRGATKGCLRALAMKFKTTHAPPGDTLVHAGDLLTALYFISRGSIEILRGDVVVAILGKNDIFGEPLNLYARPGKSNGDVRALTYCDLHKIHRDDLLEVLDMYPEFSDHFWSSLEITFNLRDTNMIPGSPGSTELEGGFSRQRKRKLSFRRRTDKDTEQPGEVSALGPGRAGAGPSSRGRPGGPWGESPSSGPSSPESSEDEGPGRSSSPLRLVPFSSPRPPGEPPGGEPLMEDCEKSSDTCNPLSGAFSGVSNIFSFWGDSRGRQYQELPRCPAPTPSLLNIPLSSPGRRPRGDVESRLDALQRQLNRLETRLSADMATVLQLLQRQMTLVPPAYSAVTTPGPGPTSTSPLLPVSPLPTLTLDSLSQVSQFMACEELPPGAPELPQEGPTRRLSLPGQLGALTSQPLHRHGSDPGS

Compound	hERG current change (%, negative = inhibition) at 10uM
CN(C)S(=O)(=O)c1ccc(NC(=O)CN2CCc3ccccc32)cc1	11.8%
Cc1cc(C(=O)OCC(=O)NCCc2ccccc2)c2ccccc2n1	-17.7%
Nc1nc(SCC(=O)NCCN2CCOCC2)nc2sc3c(c12)CCC3	-65.9%
Cc1ccc(S(=O)(=O)N(CC(=O)NCc2ccco2)Cc2ccc(F)cc2)cc1	-67.1%
CCN1CCN(c2nc3ccccn3c(=O)c2/C=C(\C#N)S(=O)(=O)c2ccccc2)CC1	-42.3%
Cc1ccc(S(=O)(=O)N2CCCC(C(=O)NCCC3=CCCCC3)C2)cc1 (stereo not shown)	-4.03%
O=C(O)C1Cc2ccccc2N2CCCC12 (stereo not shown)	20%
CN1CCCN(Cc2nc(-c3cccc(C(F)(F)F)c3)no2)CC1	-60.2%
CCOc1ccc(NC(=O)COc2ccc3c(c2)OCO3)cc1	1.04%
Cn1c(O)c(/C=C2\C=NN=C2c2ccccc2)sc1=S	0.793%
COc1ccc(NC(=O)c2cccc3cccnc23)cc1S(N)(=O)=O	29.2%
O=C(CCNC(=O)c1ccccc1)NCCCc1ccccc1	6.54%
CCN(CC)CCCN(Cc1cc2cc3c(cc2[nH]c1=O)OCCO3)C(=O)Nc1ccccc1	-41.7%
Cc1cc(OCC(O)CN2CCN(c3ccccn3)CC2)cc(C)c1Cl.Cl (stereo not shown)	-0.237%
C=CCNC(=S)NNC(=O)c1ccc(OCCCC)cc1	10.2%
CN1CCN(C(=O)/C(=C/c2ccco2)NC(=O)c2ccccc2)CC1	-67.6%
COc1ccc(C(=O)Nc2cccc(C(=O)NCc3ccccc3)c2)cc1	4.28%
CCN(CC)S(=O)(=O)c1ccc(S(=O)(=O)N2CCCC2C(=O)O)cc1 (stereo not shown)	-0.323%
O=C(CN(Cc1ccccc1)S(=O)(=O)c1ccc(Br)cc1)NCc1ccco1	-51.6%
O=C(CNC(=O)c1ccccc1)Oc1cccc(Cl)c1	17.8%
CCCN(CC(=O)Nc1ccccc1C)C(=O)COc1c(C)cccc1C	-4.72%
Cc1csc2nc(CSc3ccc(Cl)cc3)cn12	-27.3%
Cn1c(CN2CCN(S(C)(=O)=O)CC2)nc2cc([N+](=O)[O-])ccc21	-0.37%
O=[N+]([O-])c1ccc(C2(O)CN(c3ccccc3)C3=[N+]2CCS3)cc1.[Br-] (stereo not shown)	-60.8%
C/C(=N\NC(=S)NCC(C)(C)C)c1cc(F)cc(F)c1O	17.2%
Cc1cccc(-n2cc(CNCCc3nc(C)cc(C)n3)c(-c3cccc(F)c3)n2)c1	-67.9%

Compound	hERG current change (%, negative = inhibition) at 10uM
CCN(CC)c1ccc(S(=O)(=O)N2CCOCC2)cc1NC(=O)CN1CCN(Cc2ccccc2)CC1.Cl	-45.7%
Cc1ccc(NC(=O)C(=O)NCCN2CCN(C(=S)Nc3ccccc3)CC2)cc1	-19.1%
Cc1ccc(-c2nn(C)c(=O)c3ccccc23)cc1CN1CCOCC1	-1.21%
CC1CCN(S(=O)(=O)c2cc([N+](=O)[O-])ccc2Cl)CC1	-24%
COC1=CC(=O)OC12CCCCC2	8.91%
O=C(/C=C/c1ccccc1)N1CCN(c2c(Cl)cccc2[N+](=O)[O-])CC1	-20.8%
C=CCNC(=S)N1CCC(Cc2ccccc2)CC1	-25.9%
CC(C)Oc1ccc(C(=O)NC2CCCCC2)cc1	10.3%
COc1cc2c(cc1OC)C(C)N(C(=O)Nc1cc(C)cc(C)c1)CC2 (stereo not shown)	4.95%
COc1ccc(NCc2ccc(OC)c(OC)c2)cc1	2.67%
CCOc1ccccc1NC1=CC(=O)CC(c2ccccc2)C1 (stereo not shown)	-16.9%
COc1ccc(NC(=O)NCCCN2CCc3ccccc3C2)cc1	-69.2%
OC1(c2cccs2)CN(c2ccc(Br)cc2)C2=[N+]1CCCS2.[Br-] (stereo not shown)	-72.1%
O=C(COC(=O)c1cccc(S(=O)(=O)NCc2ccccc2)c1)NCC1CCCO1 (stereo not shown)	3.36%
O=C(NC1CCCc2ccccc21)c1cc(S(=O)(=O)N2CCOCC2)ccc1F (stereo not shown)	6.48%
CCOc1ccccc1CNC(=O)C1CCCN(c2nnc(C)c3c(C)n(-c4ccccc4)nc23)C1 (stereo not shown)	4.08%
Cc1ccc(Nc2nc(N)nc(CN3CCc4ccccc4C3)n2)cc1	-72.2%
OC(CNCc1ccccc1)(c1ccccc1)c1ccccc1	-9.7%
O=C(c1cccs1)N1CCN(c2cc(Cl)ccc2Cl)CC1	-33.8%
O=C(Nc1ccccc1N1CCCC1)c1ccc(Cl)c(S(=O)(=O)N2CCOCC2)c1	-41.4%
CCN(CC)CCNC(=O)c1ccc(NC(=O)Cc2ccsc2)cc1	15.6%
Cc1cc(NC(=O)CCC(=O)N(c2ccccc2)C(C(=O)NC2CCCC2)c2ccncc2)no1 (stereo not shown)	2.53%
O=C(NCC1CCN(Cc2cccc(Cl)c2)CC1)C1CCCN(c2ncnc3c2nc2n3CCCCC2)C1 (stereo not shown)	-44.5%
CC(C)Sc1cc(N2CCCC2)nc(-c2ccccc2)n1	-5.24%
COc1cccc(CNC(=O)Cc2c(C(=O)O)[nH]c3ccccc23)c1	8.83%
CCC1Oc2ccc(C)cc2N(CC(=O)NC2CCCCC2)C1=O (stereo not shown)	5.8%
